The whole screen tested about 48,000 compounds, of which about 13,000 (27%) showed an effect of 50% or more. The list shows a part of the results.
tested on: Wolbachia pipientis; test: Anti-Wolbachia Cell-Based Screen; type: functional; design: scale not given: in the data most compounds retested in dose-response had high values; conditions: 5 µM

Row | SMILES | Percent Effect [%]
1 | O=C(NCC(O)CN1CCc2ccccc2C1)Nc1cccnc1 (stereo not drawn) | 1.395
2 | Cc1ccc(C)c2c(O)cc(CNCCNC(=O)C(C)C)nc12 | -21.09
3 | CCCNC(=O)CNc1cc(C#N)ccc1OCC | -1.533
4 | CC(=O)c1ccc(-n2ccc3nc(N4CCCC4)ncc3c2=O)cc1 | -1.476
5 | Cc1ncncc1C(=O)N1C[C@H]2CC[C@@H]1CN(C(=O)c1ccncc1)C2 | -6.558
6 | COc1ccc(N2CCN(C(=O)OC(C)(C)C)C(C(=O)O)C2)cc1 (stereo not drawn) | 126.2
7 | CN(C(=O)CN1CCCC1c1cnn(C)c1)C(C)(C)C#N (stereo not drawn) | 6.976
8 | Cl.O=C1CC(NCc2cnc(N3CCCC3)nc2)CN1c1ccccc1 (stereo not drawn) | 36.64
9 | O=C(C[S+]([O-])Cc1cccc(F)c1)NC1CCCC1 (stereo not drawn) | -2.524
10 | CCc1nc(C2CCCN(C(=O)c3ccc(O)nc3)C2)no1 (stereo not drawn) | 94.4
11 | CN(C)C(=O)[C@H]1C[C@@H]2CN(CCc3ccccc3)C[C@H]1O2.O=C(O)C(F)(F)F | 12.58
12 | Cc1cnc(CN2CCCC(c3cc(C(N)=O)[nH]n3)C2)o1 (stereo not drawn) | 1.908
13 | CCCc1cc(C(=O)Nc2nc(SC)ns2)n(C)n1 | 129.6
14 | COCCCN1CCCC2(CCN(S(=O)(=O)c3cccnc3)C2)C1=O (stereo not drawn) | -3.769
15 | CCn1ncc2c1CCCC2NCc1ccc(OC)c(C)c1 (stereo not drawn) | -3.93
16 | OCc1cn(CC2CCN(C3CCSC3)CC2)nn1 (stereo not drawn) | -25.36
17 | CSc1ccc(OCCN2CCNC(=O)C2C)cc1 (stereo not drawn) | 111.5

Row | SMILES | Percent Effect [%]
18 | COCc1ncn2c1CN(C(=O)c1cnc3ccccc3c1)CC2 | 79.69
19 | CN(CCCc1ccccc1)C(=O)c1cn2c(n1)CNCC2 | 13.8
20 | CC(C)(NC(=O)c1coc(COc2cccc(F)c2)n1)C(N)=O | 11.65
21 | COCCN(Cc1ccco1)Cc1nc(-c2ccc(C)c(F)c2)no1 | -0.2442
22 | CC(C)(O)c1cn(C2CCN(c3ncccc3Cl)CC2)nn1 | -4.75
23 | COc1ccc(CNCc2c(C)nc3sc(C)cn23)c(OC)c1OC | 49.47
24 | c1cnn(CC2CN(CC3CCCC3)CCO2)c1 (stereo not drawn) | 7.004
25 | CCNC(=O)NC(=O)C(C)N1CCCc2cc(OC)ccc2C1 (stereo not drawn) | -0.429
26 | Cc1nc(C(=O)N2C[C@@H]3COC[C@]3(COCc3cccnc3)C2)cs1 | -15.42
27 | Cc1nc(C)c(CC(=O)NCc2ccccc2F)s1 | 8.727
28 | CCOCCN1CCN(CC(=O)N2CCCC2)CC1CC (stereo not drawn) | 98.08
29 | Cc1cc(C)c2cc(CNCc3ccc(C)o3)c3nn(C)c(=O)n3c2c1 | 122.6
30 | O=C(O)c1ccccc1-n1cc(CN2CCOC(c3cc[nH]n3)C2)cn1 (stereo not drawn) | 92.78
31 | CNC[C@H]1CC[C@H](c2cc(CN(C)C(=O)c3cnccn3)n(C)n2)CC1.Cl | 49.34
32 | N[C@@H](Cc1c[nH]cn1)C(=O)N1CCC(Oc2ccc(Cl)cc2)CC1 | 129.2
33 | c1nc(C2CCCCO2)ncc1CN1CCOCC1 (stereo not drawn) | 157.1

Reference: ChEMBL document CHEMBL3988442, “University of Dundee, Small-Polar-MMV Screening Library” (2021)
